Compound activity deposited in PubChem by National Center for Advancing Translational Sciences (NCATS).
Most compounds without a hit are left out; they make up all but 18% or so of the library.
HepG2 viability: counter-screen for TGF-b inhibitors: cytotoxicity in HepG2 cells. HepG2 CAGA-GFP viability, ATP luminescence, 18 h. Potency, µM (doses to about 46.1 µM), without a hit: at the highest dose activity change, negative = cytotoxicity, hits mostly cytotoxic. hit rate 0.76% among 410,000. AID 588856; note: potency is the fitted concentration of half-maximal effect
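CellTiter-Glo luminescence gave cytotoxicity after 18 hours at 37 degrees C. The cells were HepG2 CAGA-GFP in 1% FBS DMEM, stimulated with 500 pg/mL TGF-beta after compound addition. %Activity was normalised to no-cell wells (complete cell-killing) and DMSO (no toxicity), and curves were fitted and classified.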
IL-1B inflam inh: inhibitors of inflammasome signaling (IL-1 beta secretion); THP-1 LPS/ATP IL-1B secretion, AlphaLISA, 16 h; active compounds read low; activity change, % at 57.5 µM; hit rate 4.7% among 360,000; AID 743279; in the data active = activity change below about -50%; inconclusive = mostly about -30% to -49%; note: % is set by controls: 0 for no effect and ±100 for the full control effect
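THP-1 cells pretreated 1 hr with compounds (up to 57.5 uM final), then stimulated with LPS (250 ng/mL final) plus ATP (1.25 mM final); secreted IL-1B measured by AlphaLISA after 16 hr, decreased signal indicating inhibition.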
TDP1 cell noCPT: qHTS for Inhibitors of human tyrosyl-DNA phosphodiesterase 1 (TDP1): qHTS in cells in absence of CPT; DT40 Tdp1-/- hTDP1 cells, no CPT, ATP luminescence, 48 h; Potency, µM (titrated, usually from 46.2 µM), for inactives: at the top dose activity change, negative = growth inhibition, actives largely listed as inhibitors; hit rate 15% among 420,000; note: potency is the fitted concentration of half-maximal effect; % is set by controls: 0 for no effect and ±100 for the full control effect; nearly all actives have a fitted effect of over 55% in size
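Luminescent ATP content (CellTiter-Glo) served as the growth readout. Knockout chicken DT40 cells expressing human TDP1 were exposed to compounds without camptothecin for a minimum 48 hr at 37 °C.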
TDP1 cell CPT: DT40-hTDP1 cell growth loss with CPT | chicken DT40 Tdp1-/-;hTDP1 cells + 20 nM CPT, ATP luminescence, 48 h | Potency, µM (top dose mostly 46.2 µM), inactives show at the highest dose activity change, negative = growth inhibition, most hits filed as inhibitors | hit rate 12% among 420,000 | AID 686979; note: potency is the fitted concentration of half-maximal effect; % is set by controls: 0 for no effect and ±100 for the full control effect; nearly all actives have a fitted effect of over 55% in size
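Cell growth measured by CellTiter-Glo luminescence after a minimum 48 h, 37 C compound exposure with 20 nM CPT in Tdp1-knockout DT40 cells stably expressing hTDP1, seeded 400/well; qHTS titration format.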
TGFb SMAD3 inh: TGF-b pathway inhibition; HepG2 CAGA-GFP TGF-b/SMAD3 reporter, GFP fluorescence, 18 h; TGF-beta stimulated, 500 pg/mL final; Potency, µM (top dose mostly 46.1 µM), for inactives: at the top dose activity, negative = inhibition, usual class: inhibitors; hit rate 1.2% among 410,000; AID 588855; note: potency is the fitted concentration of half-maximal effect; % is set by controls: 0 for no effect and ±100 for the full control effect; nearly all actives have a fitted effect of over 65% in size
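GFP signal (ex488/em500-530) from TGF-beta-stimulated HEPG2 CAGA-GFP cells, 500 pg/mL final, 18 h at 37 degrees C in DMEM plus 1% FBS, normalized to unstimulated and DMSO-stimulated controls.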
TDP1 block: blocks human tyrosyl-DNA phosphodiesterase 1 | AID 485290 | Potency, µM (series often up to 130 µM), for the others: at the highest dose activity change, negative = inhibition, most hits filed as inhibitors | hit rate 0.28% among 350,000 | recombinant TDP1, AlphaScreen DNA substrate cleavage | Q9NUW8; note: potency is the fitted concentration of half-maximal effect; % is set by controls: 0 for no effect and ±100 for the full control effect; nearly all actives have a fitted effect of over 40% in size
Target sequence (Q9NUW8 whole entry, looked up): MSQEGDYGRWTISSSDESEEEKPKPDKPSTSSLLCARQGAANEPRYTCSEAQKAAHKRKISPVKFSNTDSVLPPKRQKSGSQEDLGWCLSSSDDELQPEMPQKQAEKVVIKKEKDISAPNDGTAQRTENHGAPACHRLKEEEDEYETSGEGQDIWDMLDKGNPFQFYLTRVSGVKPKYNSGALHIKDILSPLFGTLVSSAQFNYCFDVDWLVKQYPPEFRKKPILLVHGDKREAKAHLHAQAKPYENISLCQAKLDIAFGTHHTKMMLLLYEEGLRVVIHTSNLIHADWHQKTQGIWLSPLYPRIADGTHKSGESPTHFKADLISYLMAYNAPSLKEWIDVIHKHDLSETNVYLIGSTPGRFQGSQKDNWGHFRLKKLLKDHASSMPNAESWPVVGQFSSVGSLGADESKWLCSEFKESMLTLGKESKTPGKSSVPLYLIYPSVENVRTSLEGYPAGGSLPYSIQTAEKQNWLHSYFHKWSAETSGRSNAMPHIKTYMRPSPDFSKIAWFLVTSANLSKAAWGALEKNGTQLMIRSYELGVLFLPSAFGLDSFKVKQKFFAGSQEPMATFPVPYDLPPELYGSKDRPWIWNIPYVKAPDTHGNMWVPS
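Here, a 5' biotin and 3' phosphotyrosine-FITC DNA oligonucleotide reports Tdp1 activity: intact substrate bridges AlphaScreen beads, while cleavage leaves a 3' phosphate and drops signal. All incubations at room temperature.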
The depositor's hits bear a star; ? = inconclusive; . = no result shown; [ ] = dose if it differs, or a comment. Unless noted, calls come from the whole dose curve; as a rule, active = well fitted curve in the direction sought with a large enough effect; inconclusive = small, poorly fitted or top-dose-only effect, or another doubt; inactive = no such curve, though single readings can be large; an effect the other way counts as inactive or inconclusive.

SMILES	HepG2 viability	IL-1B inflam inh	TDP1 cell noCPT	TDP1 cell CPT	TGFb SMAD3 inh	TDP1 block
COc1ccc(CC2(CO)CCN(S(=O)(=O)c3sccc3C)CC2)cc1	-35.4%	12.8	?	25.9µM*	-13.5%	3.6%
COCc1c(C(=O)N2CCN(C)CC2)cnn1-c1ncc2c(n1)-c1ccccc1CCC2	.	.	-15.0%	7.0%[9.04 µM]	.	.
NC(=O)CSc1nc2scc(-c3ccc(Cl)cc3)c2c(=O)n1Cc1ccccc1	2.5%	55.3	8.2µM*	9.2µM*	-0.6%	0.0%
O=C(NCc1ccco1)c1ccc(Cn2c(SCc3ccccc3)nc3cccnc32)cc1	-32.2%	.	25.9µM*	4.11µM*	-42.7%	7.5%
CCOC(=O)C1(CC2CC2)CCN(C(=O)c2cc(C3CC3)nc3ccccc23)CC1	-16.1%	-83.7*	23.1µM*	?	-24.3%	.
O=C(CN1CC[n+]2c(-c3cccs3)csc21)c1ccc(Br)cc1	-12.6%	?	3.66µM*	1.84µM*	-8.7%	10.3%
CCN1C(=O)[C@@H]2[C@@H](c3ccc(-c4ccc5c(c4)OCO5)c(OC)c3)N3CCC[C@@]3(C(=O)OC)[C@@H]2C1=O	0.4%	3.1	?	-9.7%	-8.7%	-4.5%
CCc1cccc(NC(=O)C2CCCN(c3ncnc4onc(-c5ccc(F)cc5)c34)C2)c1 (centres undefined)	0.8%	.	10.3µM*	13µM*	-10.3%	0.0%
COc1cc(NC(=O)c2ccc(-c3ccc(Br)cc3)o2)ccc1NC(=O)C(C)C	2.1%	0.0	18.4µM*	14.6µM*	9.2%	0.0%
CCOc1ccc(C(=O)NCc2ccccc2)cc1Br	3.1%	-22.9	-1.9%	8.9%	-5.2%	-1.8%
O=[N+]([O-])c1cc(C=Nc2ccc3ccccc3c2)ccc1Br	-46.0%	-4.3	2.91µM*	2.59µM*	-29.4%	5.6%
O=C(CSc1nc2scc(-c3cccs3)c2c(=O)n1CCc1ccccc1)N1CCCC1	1.8%	6.8	-25.4%	-0.6%	-20.2%	.
Cc1onc(-c2ccccc2Cl)c1C(=O)N1CCN(c2ccccc2)CC1	-13.4%	-13.4	?	?	-21.9%	4.1%
C(=N\Nc1nc2ccccc2[nH]1)/C1CCCCC1	-33.9%	38.0	?	18.4µM*	-25.2%	8.0%
CCc1ccc(S(=O)(=O)NCc2nc3cccnc3n2Cc2cccc(OC)c2)cc1	-15.7%	.	?	?	?	12.1%
CCC(C)[C@H](N)c1nnc(SCC(=O)c2ccc(Cl)cc2)o1 (some centres undefined)	0.2%	-5.3	7.08µM*	3.98µM*	12.5%	7.0%
COc1cc(NCCCn2ccc(NC(=O)OCc3ccccc3)nc2=O)cc(OC)c1OC	8.2%	-29.9	-13.6%	-26.1%	2.4%	.
Cc1ccc(S(=O)(=O)N2CCOCC2)cc1C(=O)Nc1cc(S(=O)(=O)N2CCCCC2)ccc1O	10.0%	2.7	?	?	?	.
CC(C)(C)N1C(=O)c2ccc(C(=O)NCc3ccco3)cc2C1=O	-6.3%	-57.6*	?	-27.9%	7.7%	6.8%
Cc1ccc(CNC(=O)c2ccc(N3Cc4ccccc4Oc4ncccc43)s2)cc1	-13.6%	.	?	?	.	-2.5%
CC(C)(C)c1ccc(C(=O)NCC(=O)OC(C(=O)Nc2cc(C(F)(F)F)ccc2Cl)c2ccccc2)cc1 (centres undefined)	.	.	.	.	.	0.4%
CCOc1ccc(CNC(=O)c2ccc(CSc3nc4ccncc4n3Cc3ccc(F)cc3)cc2)cc1	-16.5%	.	?	?	?	4.9%
O=C(NCCc1ccc(Cl)cc1)c1ccc(CS(=O)Cc2ccc(Cl)cc2)o1 (centres undefined)	-0.4%	?	-18.6%	?	?	0.3%
CCc1ccccc1NC(=O)COc1ccc2c(=O)c(Oc3cc(C)ccc3C)coc2c1	-7.0%	5.3	23.1µM*	18.4µM*	2.9%	-3.4%
Oc1ccc(C[C@H]2CN([C@@H](Cc3cccc(O)c3)CN3CCC[C@@H]3CN3C(=S)NC[C@@H]3Cc3ccccc3)C(=S)N2CC2CCCCC2)cc1	-45.5%	-11.8	2.91µM*	3.66µM*	5.01µM*	.
SMILES	HepG2 viability	IL-1B inflam inh	TDP1 cell noCPT	TDP1 cell CPT	TGFb SMAD3 inh	TDP1 block
COc1ccc(-c2nc(CN3CCCCC3CCc3ccccn3)c(C)o2)cc1 (centres undefined)	-8.5%	14.5	?	5.7%	4.1%	0.0%
c1ccc(CNc2nc3ccccc3[nH]2)cc1	-11.2%	-60.5*	18.4µM*	?	0.4%	-1.1%
CC(C)C[C@@H](COCc1cccc(C(F)(F)F)c1)N1CCN(C(=O)c2ccc(C(F)(F)F)cc2)CCC1=O	.	-73.2*	?	?	.	.
Cc1cccc2c(=O)n3c(cc12)-c1[nH]c2ccccc2c1CC3	-24.8%	-5.6	?	?	-29.5%	.
COC(=O)c1ccc(N2CCOCC2)c(NC(=O)c2cccnc2)c1	1.5%	37.9	2.9%	18.9%	22.8%	2.4%
O=S(=O)(Nc1ccc(N2CCCCC2)cc1)c1ccc(F)cc1	-48.9%	5.1	29.1µM*	16.4µM*	-29.8%	2.6%
CCc1ccccc1NC(=O)Cn1c(-c2nonc2N)nc2ccccc21	-0.6%	.	-5.0%	0.5%	-21.9%	-2.3%
CC(C)CCNC(=O)CCCN1C(=O)c2ccccc2Sc2ncccc21	-5.1%	.	?	14.6µM*	?	5.1%
CCCc1nc2sc3ccccc3c(=O)c2c(=O)n1Cc1ccco1	-11.4%	10.2	?	?	0.9%	.
COc1ccc(C2=CC(c3ccccc3F)n3ncc(C(=O)Nc4ccc(C)cc4)c3N2)cc1 (centres undefined)	1.8%	.	20.6µM*	5.17µM*	36.9%	6.3%
COc1ccc(Nc2nnc(SCC3CCCCO3)s2)cc1 (centres undefined)	-22.0%	0.0	-2.7%	-1.3%	0.9%	5.8%
O=C(C[n+]1ccc(/C=N/O)cc1)N1CCCCC1	22.1%	29.9	-2.1%	-0.9%	5.4%	-1.4%
OCCC1CN(Cc2ccc(-c3ccco3)cc2)CCN1Cc1ccsc1 (centres undefined)	-10.7%	-61.2*	?	?	-8.6%	5.1%
O=S(=O)(c1ccc(NC(=S)N2CCCCC2CO)cc1)N1CCOCC1 (centres undefined)	-28.8%	2.5	?	-19.6%	-5.7%	.
Cc1[nH]c2ccccc2c1C(=O)C(=O)N1CC=C(c2ccccc2)CC1	17.9%	-13.7	23.1µM*	14.6µM*	-0.4%	-2.6%
Cc1cc([N+](=O)[O-])ccc1NC(=O)Cc1ccc(F)cc1	1.5%	-58.9*	-3.4%	5.8%	1.1%	5.3%
